Source: PubChem BioAssay AID431 (Sanford-Burnham Center for Chemical Genomics, 2006)
Hit rate of the full screen: of about 63,000 compounds, about 1,100 (1.7%) were called active. Only a selection was taken, and actives are over-represented in it overall. Measured potencies and affinities stand elsewhere. Unmarked numbers belong to inactive results.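 The calls were made as follows: active = compounds whose percent cytotoxicity in the single-dose primary screen, scaled between solvent and toxic-drug controls, exceeds 50; inactive = the rest.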

Assay: viability loss of HPDE-C7K cells – cell-based, fluorescence, HTS, primary screen (AID 431);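 also: 0% = DMSO solvent wells and 100% = doxorubicin-treated wells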
Settings: HPDE-C7K KRASV12 cells, Alamar Blue viability, 48 h; at 10 µM; hits give high values
`Cc1ccc(C2N(c3cccc(Cl)c3)C(=O)C3CCCN32)o1` (stereo not given) gave a cytotoxicity of -0.1%. With `O=C(CSc1nnc(-c2ccco2)o1)N1CCOCC1` the cytotoxicity was -5.8%. Compound `Cc1ccccc1-c1nn2c(-c3ccccc3)nnc2s1` has a cytotoxicity of 11.2%. For `COc1ccc(CCNS(=O)(=O)c2ccc3c(c2)OCCO3)cc1OC`, the cytotoxicity was -28.8%. Compound `CCn1c2c(c3cc(Cl)ccc31)CCCC2=O` has a cytotoxicity of -6.2%. With `Oc1ccc2cccnc2c1` the cytotoxicity was 4.8%. In the case of `CCc1nc(NC2CCCCC2)c(C#N)c2c1COC(C)(C)C2`, the cytotoxicity is reported as 62% (active). `Cc1ccc2cc(CN(C(=O)c3ccco3)c3ccccc3)c(=O)[nH]c2c1` gave a cytotoxicity of -0.6%. For `CCOC(=O)c1[nH]c(C)c(C(=O)N2CCOCC2)c1C`, the cytotoxicity was 4.4%. With `CCCCOc1cccc(C(=O)N(Cc2ccco2)C2CCS(=O)(=O)C2)c1` (stereo not given) the cytotoxicity was -19.4%. Work on `COc1ccc(OC)c(NC(=O)CC(NCCC2=CCCCC2)C(=O)O)c1` (stereo not given) yielded a cytotoxicity of -16.9%. `Cc1ccc(C2C(C#N)=C(N)Oc3nc(-c4ccccc4)[nH]c32)o1` (stereo not given) showed a cytotoxicity of 0.6%. `O=C(CCN1c2ccccc2Sc2ccccc21)OCc1nnc(-c2ccccc2)o1` gave a cytotoxicity of 3.5%. `Cc1cc(-n2c(SCCC#N)nnc2-c2cccnc2)ccc1Cl` gave a cytotoxicity of -9.6%. `COc1ccccc1Oc1cc(C#N)c(C#N)cc1-n1nnc2ccccc21` showed a cytotoxicity of -24.3%. With `O=C(Cc1cn2ccsc2n1)Nc1nc2c(s1)CCCC2` the cytotoxicity was 23.2%. Work on `Cc1nn(C)c(C)c1S(=O)(=O)N1CCCC(C(=O)NC2CCCCC2)C1` (stereo not given) yielded a cytotoxicity of -4.9%. For `CCOC(=O)COC(=O)c1ccc(O)cc1`, the cytotoxicity was 1.8%. `Cc1ccc(S(=O)(=O)CC(c2ccccc2)N2CCOCC2)cc1` (stereo not given) gave a cytotoxicity of -3.6%. In the case of `CCOc1ccc(-c2nc(N)ncc2-c2ccccc2)c(O)c1`, the cytotoxicity is reported as 8.3%. In the case of `COc1ccc(-n2nc(C(=O)NCC(=O)NCC3CCCO3)c3ccccc3c2=O)c(OC)c1` (stereo not given), the cytotoxicity is reported as 0.7%. `COCc1nc2ccccc2n1Cc1ccc(Br)cc1` showed a cytotoxicity of -5.7%. With `COc1ccc(CCn2c(-n3nc(C)cc3C)nc3c2c(=O)[nH]c(=O)n3C)cc1` the cytotoxicity was 52.6% (active). `CCCC(=O)Nc1ccccc1NC(=O)CN(C)S(=O)(=O)c1ccccc1` gave a cytotoxicity of -1.8%. Work on `O=C(c1ccco1)[C@@H]1[C@@H]2C(=O)N(c3ccc(F)cc3)C(=O)[C@@H]2C2c3ccccc3C=CN21` (stereo not given in full) yielded a cytotoxicity of 6.6%. `C=CCOC(=O)C1=C(C)NC(C)=C(C(=O)OCC=C)C1c1ccc(O)cc1` showed a cytotoxicity of 1.1%. For `O=S1(=O)C=C(Sc2nc3ccccc3s2)c2ccccc21`, the cytotoxicity was 107% (active). Compound `O=C(O)c1ccccc1C(=O)N1CCN(c2cccc(Cl)c2)CC1` has a cytotoxicity of 0.5%. Compound `COc1ccc(CNc2oc(-c3ccccc3)nc2C#N)cc1` has a cytotoxicity of 3.8%. Compound `CC(C)(C)Cc1nc(-c2ccccn2)no1` has a cytotoxicity of -9.1%. For `COC(=O)c1ccccc1NC(=O)CSc1nc(-c2ccco2)cc(C(F)(F)F)n1`, the cytotoxicity was 51.7% (active). With `Cc1ccc(C)c(Cn2c(C(C)O)nc3ccccc32)c1` (stereo not given) the cytotoxicity was -16.7%. With `O=C(c1cccs1)n1cc(C(=S)N2CCOCC2)c2ccccc21` the cytotoxicity was 10%. For `COc1ccc(-c2noc(C)c2-c2ccc3ccccc3n2)c(O)c1`, the cytotoxicity was 54.3% (active). Work on `Cc1ccc(Nc2nc(N3CCOCC3)nc(N3CCOCC3)n2)cc1` yielded a cytotoxicity of 10.2%. For `CCOC(=O)N1CCN(Cc2nc(N)nc(Nc3ccc(Oc4ccccc4)cc3)n2)CC1`, the cytotoxicity was 28%. `N#CC1=C(N)Oc2cc(O)ccc2C1c1ccccc1` (stereo not given) showed a cytotoxicity of 1.7%. For `c1ccc(C2=Nn3c(nnc3-c3n[nH]c4c3CCC4)SC2)cc1`, the cytotoxicity was 10.4%. Compound `COc1ccc(OC(=O)c2cc3ccccc3o2)cc1` has a cytotoxicity of 12.8%. Compound `COc1ccc(CCNC(=O)C2=COCCO2)cc1` has a cytotoxicity of -8.1%. `c1csc(C2C3=C(Nc4ncnn42)c2ccccc2OC3)c1` (stereo not given) showed a cytotoxicity of 8.9%. Work on `COc1ccc(CCNC(=O)c2nonc2N)cc1OC` yielded a cytotoxicity of 0.1%. For `COc1cccc(-c2nc(CS(=O)(=O)CC(=O)NCCC(C)C)c(C)o2)c1`, the cytotoxicity was 2.6%. With `CN(C)c1ccc(C2CC(=O)NC3=C2C(=O)CC(C)(C)C3)cc1` (stereo not given) the cytotoxicity was -6.4%. With `O=S(=O)(Nc1cccnc1)c1ccc2c(c1)OCCO2` the cytotoxicity was 1.8%. In the case of `CCSC1=C(C#N)C2(CCCC2)C(C#N)=C(N)N1`, the cytotoxicity is reported as 18.9%. `CS(=O)(=O)c1ccc2nc(NC(=O)Cc3ccccc3)sc2c1` gave a cytotoxicity of 2.6%. Compound `Cc1cccc(Nc2nc(-c3ccccn3)cs2)n1` has a cytotoxicity of 10.2%. `CC(=O)Nc1ccc(S(=O)(=O)N2CCC(c3nc4ccccc4[nH]3)CC2)cc1` gave a cytotoxicity of 10.6%. With `NS(=O)(=O)c1ccc(S(=O)(=O)N(Cc2ccccc2F)CC2CCCO2)cc1` (stereo not given) the cytotoxicity was 4%. For `COc1ccc(S(=O)(=O)n2nc(OC(=O)c3ccccc3)cc2N)cc1`, the cytotoxicity was 0%. For `CCOc1cc2c(C#N)c(N3CCOCC3)nc(N)c2c(N)n1`, the cytotoxicity was 22.5%. For `COc1cccc(C2=CC(c3cccc(OC)c3OC(F)F)n3nnnc3N2)c1` (stereo not given), the cytotoxicity was -13.8%. For `CCc1nc(SCC(=O)c2ccc(C)c(C)c2)n[nH]1`, the cytotoxicity was -2.5%. Compound `O=C1C(C=Nc2ccccc2O)=C(O)c2ccccc21` has a cytotoxicity of 13.8%. In the case of `Cc1cccc2cc3c(N)c(C(=O)N4CCOCC4)sc3nc12`, the cytotoxicity is reported as 68.7% (active). In the case of `CCOC(=O)C1CCN(C(c2cccnc2)c2c(NC(=O)c3ccco3)sc(C)c2C)CC1` (stereo not given), the cytotoxicity is reported as 82.5% (active). `CCCCn1c(=O)cc(O)c2ccccc21` showed a cytotoxicity of -12.7%. For `CCOC(=O)C1=C(CSc2nc3c(cc2C#N)CN(C)CC3)OC(N)=C(C#N)C1c1ccccc1` (stereo not given), the cytotoxicity was 14.3%. In the case of `C=CCNC(=O)c1c(N)n(-c2cccc(S(N)(=O)=O)c2)c2nc3ccccc3nc12`, the cytotoxicity is reported as 8.3%. In the case of `Cn1c(=O)oc2cc(S(=O)(=O)NCCC(=O)NCCc3ccccc3)ccc21`, the cytotoxicity is reported as 0.1%. Compound `COc1ccc(CN(C(=O)CSc2nnc(-c3ccc(F)cc3)o2)c2ccc(F)cc2)cc1` has a cytotoxicity of -9.8%. `CCCCN(CC)C(=O)c1ccc(Cl)c(Cl)c1` gave a cytotoxicity of -3.6%. `CCOC(=O)c1cc(NC(=O)c2ccoc2C)cc(C(=O)OCC)c1` showed a cytotoxicity of 15.5%. `COc1cc(C2C(C(C)=O)=C(O)C(=O)N2CCc2ccc(OC)c(OC)c2)ccc1O` (stereo not given) showed a cytotoxicity of 1.7%. With `COc1cc2c(=O)n(Cc3ccccc3)c(=O)n(CC(=O)NCc3ccco3)c2cc1OC` the cytotoxicity was 5.4%. `COc1ccc(CCNC(=O)Cn2c(=O)n(Cc3ccco3)c(=O)c3ccc(Cl)cc32)cc1OC` gave a cytotoxicity of 4.2%. For `COc1cc(OC)cc(C(=O)Nc2ccc(-c3nc4ccccc4o3)cc2)c1`, the cytotoxicity was 73.9% (active). In the case of `Cn1ccnc1Sc1nnnn1-c1ccccc1`, the cytotoxicity is reported as -9.8%. For `Cc1ccc2[nH]c3c(c2c1)CCC3=O`, the cytotoxicity was -12.2%. In the case of `Cn1c(SCC(=O)c2ccc3c(c2)OCO3)nnc1-c1ccccn1`, the cytotoxicity is reported as 3.1%. For `CCCOC(=O)c1[nH]c2c(c1C)C(=O)CC(c1ccc(OC)c(OC)c1)C2` (stereo not given), the cytotoxicity was -0.9%. For `Cc1ccc(-c2nn3c(C)nnc3s2)cc1NC(=O)c1ccc(Br)o1`, the cytotoxicity was -0.3%. `Cc1sc(NC(=O)c2ccco2)c(C(c2cccnc2)N2CCN(c3ccc(F)cc3)CC2)c1C` (stereo not given) showed a cytotoxicity of 1.9%. Work on `COc1cc(NC(=O)C2C3C=CC(C3)C2C(=O)O)c(OC)cc1Cl` (stereo not given) yielded a cytotoxicity of 2.1%. For `CC1CC(C)CN(C(=O)CCCn2c(=S)[nH]c3ccccc3c2=O)C1` (stereo not given), the cytotoxicity was -3.1%. For `CCN=C1SC(CC(=O)Nc2sc3c(c2C#N)CCCC3)C(=O)N1CC` (stereo not given), the cytotoxicity was -3.9%. Work on `Cc1ccc(N2C(=O)CSC23C(=O)Nc2ccccc23)cc1` (stereo not given) yielded a cytotoxicity of -5.4%. For `Cc1c(Cl)cccc1NC(=O)CSCc1cc(=O)[nH][nH]1`, the cytotoxicity was -8.5%. In the case of `CCCCCCc1cc2cc(C(=O)NC)c(=N)oc2cc1O`, the cytotoxicity is reported as 30.5%. `CC(=O)C1=C(C)OC(N)=C(C#N)C1c1ccco1` (stereo not given) showed a cytotoxicity of -7.5%. For `COc1ccc(OC)c(NC(=O)c2cc3ccccc3o2)c1`, the cytotoxicity was -12.4%. `CCC(C)(C)n1nnnc1C(c1ccc(C)cc1)N1CCN(Cc2cccnc2)CC1` (stereo not given) gave a cytotoxicity of -32%. For `O=C(Nc1nncs1)c1ccc(N2C(=O)C3C4C=CC(C4)C3C2=O)cc1` (stereo not given), the cytotoxicity was 10.1%. Compound `FC(F)(F)c1cc(-c2ccccc2)nc(N2CCCCC2)n1` has a cytotoxicity of -12.8%. For `CCCCNC(=O)c1sc(=S)n2c1[nH]c(=O)c1ccccc12`, the cytotoxicity was 62.6% (active). With `COc1ccc(C(C(=O)NC(C)(C)C)N(Cc2ccco2)C(=O)CCC(=O)Nc2cc(C)on2)cc1` (stereo not given) the cytotoxicity was -10%. In the case of `Cc1oc(-c2cccc(Cl)c2)nc1CN1CCC(C(=O)NCC2CCCO2)CC1` (stereo not given), the cytotoxicity is reported as 21.4%. Work on `COC(=O)c1ccc(CSc2nnc(NCc3ccccc3)s2)o1` yielded a cytotoxicity of -2.2%. With `COc1cc2c(cc1NC(=O)CN1C(=O)NC3(CCc4ccccc43)C1=O)oc1ccccc12` (stereo not given) the cytotoxicity was 55% (active). `COc1ccc(OC)c(Nc2cc(C)nc3ccccc23)c1` showed a cytotoxicity of 1.1%. In the case of `CN(C)c1ccc2c(c1)OC(N)=C(C#N)C2c1cccc(F)c1` (stereo not given), the cytotoxicity is reported as 55.5% (active). Work on `Cn1c(-c2ccc(F)cc2)cnc1SCC(=O)N1CCCCC1` yielded a cytotoxicity of -5.4%. Work on `COc1ccccc1NC(=O)Nc1ccc2c(c1)OCCO2` yielded a cytotoxicity of -11.4%. `CC(=O)N1CCc2c(sc(NC(=O)CN3C(=O)CCC3=O)c2C(N)=O)C1` showed a cytotoxicity of 0.3%.
